Experiments:
[1] = target: T1, Inhibitor of nuclear factor kappa-B kinase subunit epsilon (Homo sapiens) (UniProt Q14164); details: at 1 µM;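 also: reported values are averaged percent inhibition figures against human IKKε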
T1 sequence (whole entry): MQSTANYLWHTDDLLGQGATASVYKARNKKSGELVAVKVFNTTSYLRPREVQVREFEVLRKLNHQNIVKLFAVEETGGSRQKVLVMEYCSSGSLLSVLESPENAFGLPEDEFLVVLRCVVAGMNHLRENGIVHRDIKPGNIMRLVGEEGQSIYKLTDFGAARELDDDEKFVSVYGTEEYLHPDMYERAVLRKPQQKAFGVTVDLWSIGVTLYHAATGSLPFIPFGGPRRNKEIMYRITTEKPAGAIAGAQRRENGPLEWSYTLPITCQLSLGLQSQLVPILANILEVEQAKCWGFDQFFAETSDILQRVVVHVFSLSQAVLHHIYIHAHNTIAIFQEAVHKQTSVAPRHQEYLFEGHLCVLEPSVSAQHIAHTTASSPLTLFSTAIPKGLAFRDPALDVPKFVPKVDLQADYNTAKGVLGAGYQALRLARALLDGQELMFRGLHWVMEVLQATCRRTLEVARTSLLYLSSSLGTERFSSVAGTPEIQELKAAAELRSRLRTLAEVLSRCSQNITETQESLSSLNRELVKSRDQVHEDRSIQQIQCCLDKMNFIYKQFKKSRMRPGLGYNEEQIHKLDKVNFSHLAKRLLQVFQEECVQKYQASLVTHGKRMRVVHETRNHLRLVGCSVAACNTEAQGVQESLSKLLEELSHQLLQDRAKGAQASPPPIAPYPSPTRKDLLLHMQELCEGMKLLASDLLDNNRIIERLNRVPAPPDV

[2] = target: T2, Serine/threonine-protein kinase Nek1 (Homo sapiens) (UniProt Q96PY6); details: at 0.1 µM
T2 sequence (whole entry): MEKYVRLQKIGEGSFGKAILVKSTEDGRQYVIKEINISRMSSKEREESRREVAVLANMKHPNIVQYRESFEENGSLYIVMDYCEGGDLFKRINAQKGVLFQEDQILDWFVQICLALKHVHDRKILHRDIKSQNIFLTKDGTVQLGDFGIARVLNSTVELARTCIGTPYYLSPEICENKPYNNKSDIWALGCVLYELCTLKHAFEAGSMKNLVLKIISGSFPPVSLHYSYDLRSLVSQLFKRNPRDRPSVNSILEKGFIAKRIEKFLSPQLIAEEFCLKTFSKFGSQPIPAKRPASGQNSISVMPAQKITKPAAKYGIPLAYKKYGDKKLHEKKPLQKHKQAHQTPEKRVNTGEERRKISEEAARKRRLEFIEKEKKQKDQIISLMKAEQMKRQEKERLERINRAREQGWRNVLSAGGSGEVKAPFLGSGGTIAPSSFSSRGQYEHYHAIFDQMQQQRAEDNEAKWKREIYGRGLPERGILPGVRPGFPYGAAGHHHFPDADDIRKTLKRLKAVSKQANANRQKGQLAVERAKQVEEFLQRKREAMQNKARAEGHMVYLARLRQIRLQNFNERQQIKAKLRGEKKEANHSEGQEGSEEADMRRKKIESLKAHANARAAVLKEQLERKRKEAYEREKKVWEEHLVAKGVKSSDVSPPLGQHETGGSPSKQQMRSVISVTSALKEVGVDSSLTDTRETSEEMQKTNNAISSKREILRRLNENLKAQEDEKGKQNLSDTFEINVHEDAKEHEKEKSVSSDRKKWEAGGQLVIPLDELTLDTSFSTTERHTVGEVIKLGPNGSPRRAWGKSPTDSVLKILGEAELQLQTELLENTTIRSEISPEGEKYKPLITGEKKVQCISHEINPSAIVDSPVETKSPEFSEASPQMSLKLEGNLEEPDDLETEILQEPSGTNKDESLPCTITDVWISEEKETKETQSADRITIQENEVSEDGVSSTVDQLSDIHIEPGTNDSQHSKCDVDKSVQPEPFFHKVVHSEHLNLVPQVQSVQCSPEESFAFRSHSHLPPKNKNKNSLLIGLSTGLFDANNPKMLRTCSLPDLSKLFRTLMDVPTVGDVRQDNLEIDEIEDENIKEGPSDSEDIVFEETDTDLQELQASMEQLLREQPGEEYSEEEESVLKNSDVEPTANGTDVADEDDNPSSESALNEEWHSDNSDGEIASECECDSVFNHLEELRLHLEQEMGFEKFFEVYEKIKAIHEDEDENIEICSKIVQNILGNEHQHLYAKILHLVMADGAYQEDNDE

[3] = target: T2, Serine/threonine-protein kinase Nek1 (Homo sapiens); details: at 1 µM
[4] = target: T3, Serine/threonine-protein kinase Nek2 (Homo sapiens) (UniProt P51955); details: at 0.1 µM
T3 sequence (whole entry): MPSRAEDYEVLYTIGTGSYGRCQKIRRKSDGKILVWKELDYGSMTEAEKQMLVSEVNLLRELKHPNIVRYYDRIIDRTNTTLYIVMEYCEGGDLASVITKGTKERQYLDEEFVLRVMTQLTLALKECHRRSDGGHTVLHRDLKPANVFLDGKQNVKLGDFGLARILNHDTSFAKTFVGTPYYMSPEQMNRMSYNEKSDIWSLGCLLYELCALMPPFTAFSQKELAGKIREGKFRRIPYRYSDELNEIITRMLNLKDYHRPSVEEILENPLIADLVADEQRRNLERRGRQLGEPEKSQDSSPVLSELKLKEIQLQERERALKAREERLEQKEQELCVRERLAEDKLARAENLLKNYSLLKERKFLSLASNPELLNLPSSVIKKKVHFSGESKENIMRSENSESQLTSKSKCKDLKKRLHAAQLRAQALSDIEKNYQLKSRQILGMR

[5] = target: T3, Serine/threonine-protein kinase Nek2 (Homo sapiens); details: at 1 µM
[6] = target: Serine/threonine-protein kinase Nek6 (Homo sapiens) (UniProt Q9HC98); details: at 0.1 µM
Serine/threonine-protein kinase Nek6 (Homo sapiens), sequence (Q9HC98 whole entry): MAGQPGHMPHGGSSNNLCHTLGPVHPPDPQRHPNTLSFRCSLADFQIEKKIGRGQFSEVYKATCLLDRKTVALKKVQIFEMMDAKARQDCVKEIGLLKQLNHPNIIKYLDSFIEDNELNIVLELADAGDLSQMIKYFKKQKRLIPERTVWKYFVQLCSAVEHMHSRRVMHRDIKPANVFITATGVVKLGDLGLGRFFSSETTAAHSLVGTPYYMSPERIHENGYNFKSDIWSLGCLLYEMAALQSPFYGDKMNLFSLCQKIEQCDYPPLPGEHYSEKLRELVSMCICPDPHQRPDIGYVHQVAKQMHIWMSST

[7] = target: Serine/threonine-protein kinase Nek6 (Homo sapiens) (UniProt Q9HC98); details: at 1 µM
[8] = target: Serine/threonine-protein kinase Nek7 (Homo sapiens) (UniProt Q8TDX7); details: at 0.1 µM
Serine/threonine-protein kinase Nek7 (Homo sapiens), sequence (Q8TDX7 whole entry, looked up): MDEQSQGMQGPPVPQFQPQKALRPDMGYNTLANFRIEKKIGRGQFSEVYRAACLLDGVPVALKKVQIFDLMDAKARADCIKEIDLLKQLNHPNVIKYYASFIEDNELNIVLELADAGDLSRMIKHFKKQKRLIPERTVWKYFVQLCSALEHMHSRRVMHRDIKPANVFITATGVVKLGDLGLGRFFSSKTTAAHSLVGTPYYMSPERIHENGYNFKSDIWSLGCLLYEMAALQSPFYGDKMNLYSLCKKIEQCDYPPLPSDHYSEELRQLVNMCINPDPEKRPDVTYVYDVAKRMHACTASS

[9] = target: Serine/threonine-protein kinase Nek7 (Homo sapiens) (UniProt Q8TDX7); details: at 1 µM
[10] = target: T4, Serine/threonine-protein kinase Nek9 (Homo sapiens) (UniProt Q8TD19); details: at 0.1 µM
T4 sequence (whole entry): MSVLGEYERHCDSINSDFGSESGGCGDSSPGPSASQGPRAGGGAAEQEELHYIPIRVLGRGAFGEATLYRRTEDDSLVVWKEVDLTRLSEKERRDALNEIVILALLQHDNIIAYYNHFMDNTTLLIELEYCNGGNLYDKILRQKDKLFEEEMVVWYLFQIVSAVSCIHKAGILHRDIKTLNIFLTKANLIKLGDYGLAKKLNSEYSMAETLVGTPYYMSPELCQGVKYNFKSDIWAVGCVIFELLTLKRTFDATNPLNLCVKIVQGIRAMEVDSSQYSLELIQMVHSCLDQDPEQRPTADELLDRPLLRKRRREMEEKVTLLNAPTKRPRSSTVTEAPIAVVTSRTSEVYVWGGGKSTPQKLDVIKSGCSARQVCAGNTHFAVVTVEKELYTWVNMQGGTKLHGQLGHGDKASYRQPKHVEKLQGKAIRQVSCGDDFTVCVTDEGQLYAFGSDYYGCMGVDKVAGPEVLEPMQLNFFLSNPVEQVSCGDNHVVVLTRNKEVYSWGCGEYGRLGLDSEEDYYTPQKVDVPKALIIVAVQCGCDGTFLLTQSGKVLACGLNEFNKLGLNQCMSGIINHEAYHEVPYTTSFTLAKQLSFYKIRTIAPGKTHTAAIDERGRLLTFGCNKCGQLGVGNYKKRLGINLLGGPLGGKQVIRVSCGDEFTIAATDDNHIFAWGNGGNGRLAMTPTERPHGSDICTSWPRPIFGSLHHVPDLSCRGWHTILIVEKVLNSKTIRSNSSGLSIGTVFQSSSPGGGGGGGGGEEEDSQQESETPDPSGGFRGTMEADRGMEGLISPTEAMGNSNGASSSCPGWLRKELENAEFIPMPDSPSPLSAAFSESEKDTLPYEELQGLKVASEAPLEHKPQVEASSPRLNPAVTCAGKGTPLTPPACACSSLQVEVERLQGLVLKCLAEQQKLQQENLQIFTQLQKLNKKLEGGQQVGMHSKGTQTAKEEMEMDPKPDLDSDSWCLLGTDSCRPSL

[11] = target: T4, Serine/threonine-protein kinase Nek9 (Homo sapiens); details: at 1 µM
[12] = target: Serine/threonine-protein kinase PLK1 (Homo sapiens) (UniProt P53350); details: at 0.1 µM
Serine/threonine-protein kinase PLK1 (Homo sapiens), sequence (P53350 whole entry): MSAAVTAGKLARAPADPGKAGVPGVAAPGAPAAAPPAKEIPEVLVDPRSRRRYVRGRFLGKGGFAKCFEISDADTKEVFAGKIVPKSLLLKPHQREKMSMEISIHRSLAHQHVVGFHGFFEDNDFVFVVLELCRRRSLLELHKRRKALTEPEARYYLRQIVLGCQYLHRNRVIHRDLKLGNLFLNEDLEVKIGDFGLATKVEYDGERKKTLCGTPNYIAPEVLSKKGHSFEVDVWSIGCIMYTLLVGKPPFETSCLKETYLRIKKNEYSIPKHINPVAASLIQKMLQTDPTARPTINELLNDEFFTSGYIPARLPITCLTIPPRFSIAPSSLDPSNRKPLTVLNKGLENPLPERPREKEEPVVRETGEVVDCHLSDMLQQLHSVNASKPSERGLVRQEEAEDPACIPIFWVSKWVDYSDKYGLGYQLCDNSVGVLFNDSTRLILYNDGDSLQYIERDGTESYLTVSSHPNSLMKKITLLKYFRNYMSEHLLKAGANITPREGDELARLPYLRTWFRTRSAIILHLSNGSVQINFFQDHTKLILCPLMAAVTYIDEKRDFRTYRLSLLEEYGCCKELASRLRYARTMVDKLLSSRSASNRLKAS

[13] = target: Serine/threonine-protein kinase PLK1 (Homo sapiens) (UniProt P53350); details: at 1 µM
[14] = target: T5, Dual specificity protein kinase TTK (Homo sapiens) (UniProt P33981); details: at 0.1 µM
T5 sequence (whole entry): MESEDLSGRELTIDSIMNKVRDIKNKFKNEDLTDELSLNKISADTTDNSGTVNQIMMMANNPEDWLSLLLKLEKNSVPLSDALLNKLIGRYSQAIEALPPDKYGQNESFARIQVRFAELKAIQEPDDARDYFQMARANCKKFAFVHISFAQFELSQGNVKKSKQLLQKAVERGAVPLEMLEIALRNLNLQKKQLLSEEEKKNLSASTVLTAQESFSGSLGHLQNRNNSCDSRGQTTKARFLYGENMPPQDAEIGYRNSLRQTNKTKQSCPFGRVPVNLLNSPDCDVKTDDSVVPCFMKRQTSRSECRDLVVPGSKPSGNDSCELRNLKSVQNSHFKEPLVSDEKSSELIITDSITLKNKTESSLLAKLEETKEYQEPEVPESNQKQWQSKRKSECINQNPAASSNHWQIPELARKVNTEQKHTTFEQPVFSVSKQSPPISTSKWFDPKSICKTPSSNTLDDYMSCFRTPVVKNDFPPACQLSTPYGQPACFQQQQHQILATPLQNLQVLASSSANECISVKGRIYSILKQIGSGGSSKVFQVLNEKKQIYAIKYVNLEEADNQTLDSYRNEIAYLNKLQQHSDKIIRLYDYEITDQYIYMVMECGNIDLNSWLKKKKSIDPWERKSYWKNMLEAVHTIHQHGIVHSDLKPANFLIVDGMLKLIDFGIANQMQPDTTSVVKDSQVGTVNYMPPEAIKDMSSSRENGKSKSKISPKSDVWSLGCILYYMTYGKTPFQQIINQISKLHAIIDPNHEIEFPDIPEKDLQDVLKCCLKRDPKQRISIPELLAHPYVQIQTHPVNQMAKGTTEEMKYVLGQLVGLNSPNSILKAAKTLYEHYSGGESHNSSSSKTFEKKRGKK

[15] = system: T6, Receptor-type tyrosine-protein kinase FLT3 (Homo sapiens), P36888 [D835Y]; details: at 1 µM
T6 sequence (whole entry): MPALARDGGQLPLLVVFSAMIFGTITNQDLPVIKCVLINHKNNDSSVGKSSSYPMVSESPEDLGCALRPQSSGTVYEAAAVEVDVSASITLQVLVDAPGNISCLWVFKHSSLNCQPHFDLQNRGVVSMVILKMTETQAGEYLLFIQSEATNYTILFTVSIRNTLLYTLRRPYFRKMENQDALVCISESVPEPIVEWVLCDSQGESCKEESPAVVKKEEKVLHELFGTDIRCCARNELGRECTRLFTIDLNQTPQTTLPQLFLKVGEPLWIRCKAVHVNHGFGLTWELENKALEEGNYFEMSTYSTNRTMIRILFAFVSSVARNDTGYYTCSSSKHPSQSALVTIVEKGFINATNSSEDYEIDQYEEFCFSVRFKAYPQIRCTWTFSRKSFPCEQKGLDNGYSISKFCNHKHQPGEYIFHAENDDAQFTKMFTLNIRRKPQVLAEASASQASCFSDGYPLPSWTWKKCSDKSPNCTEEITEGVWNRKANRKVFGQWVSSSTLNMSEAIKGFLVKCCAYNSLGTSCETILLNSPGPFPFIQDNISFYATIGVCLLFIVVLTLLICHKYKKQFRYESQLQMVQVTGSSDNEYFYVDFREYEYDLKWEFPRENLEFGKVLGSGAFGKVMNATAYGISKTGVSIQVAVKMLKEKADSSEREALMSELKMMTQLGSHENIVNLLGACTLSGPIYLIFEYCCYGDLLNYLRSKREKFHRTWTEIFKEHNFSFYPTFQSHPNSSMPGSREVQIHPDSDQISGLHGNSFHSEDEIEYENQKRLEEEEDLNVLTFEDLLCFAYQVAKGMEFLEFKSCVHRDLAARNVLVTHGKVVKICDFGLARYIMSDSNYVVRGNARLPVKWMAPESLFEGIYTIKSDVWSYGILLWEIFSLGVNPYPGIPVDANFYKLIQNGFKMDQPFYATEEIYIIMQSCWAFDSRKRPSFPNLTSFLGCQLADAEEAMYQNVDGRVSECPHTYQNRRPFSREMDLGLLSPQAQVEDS

[16] = target: Vascular endothelial growth factor receptor 3 (Homo sapiens) (UniProt P35916); details: at 0.1 µM
Vascular endothelial growth factor receptor 3 (Homo sapiens), sequence (P35916 whole entry): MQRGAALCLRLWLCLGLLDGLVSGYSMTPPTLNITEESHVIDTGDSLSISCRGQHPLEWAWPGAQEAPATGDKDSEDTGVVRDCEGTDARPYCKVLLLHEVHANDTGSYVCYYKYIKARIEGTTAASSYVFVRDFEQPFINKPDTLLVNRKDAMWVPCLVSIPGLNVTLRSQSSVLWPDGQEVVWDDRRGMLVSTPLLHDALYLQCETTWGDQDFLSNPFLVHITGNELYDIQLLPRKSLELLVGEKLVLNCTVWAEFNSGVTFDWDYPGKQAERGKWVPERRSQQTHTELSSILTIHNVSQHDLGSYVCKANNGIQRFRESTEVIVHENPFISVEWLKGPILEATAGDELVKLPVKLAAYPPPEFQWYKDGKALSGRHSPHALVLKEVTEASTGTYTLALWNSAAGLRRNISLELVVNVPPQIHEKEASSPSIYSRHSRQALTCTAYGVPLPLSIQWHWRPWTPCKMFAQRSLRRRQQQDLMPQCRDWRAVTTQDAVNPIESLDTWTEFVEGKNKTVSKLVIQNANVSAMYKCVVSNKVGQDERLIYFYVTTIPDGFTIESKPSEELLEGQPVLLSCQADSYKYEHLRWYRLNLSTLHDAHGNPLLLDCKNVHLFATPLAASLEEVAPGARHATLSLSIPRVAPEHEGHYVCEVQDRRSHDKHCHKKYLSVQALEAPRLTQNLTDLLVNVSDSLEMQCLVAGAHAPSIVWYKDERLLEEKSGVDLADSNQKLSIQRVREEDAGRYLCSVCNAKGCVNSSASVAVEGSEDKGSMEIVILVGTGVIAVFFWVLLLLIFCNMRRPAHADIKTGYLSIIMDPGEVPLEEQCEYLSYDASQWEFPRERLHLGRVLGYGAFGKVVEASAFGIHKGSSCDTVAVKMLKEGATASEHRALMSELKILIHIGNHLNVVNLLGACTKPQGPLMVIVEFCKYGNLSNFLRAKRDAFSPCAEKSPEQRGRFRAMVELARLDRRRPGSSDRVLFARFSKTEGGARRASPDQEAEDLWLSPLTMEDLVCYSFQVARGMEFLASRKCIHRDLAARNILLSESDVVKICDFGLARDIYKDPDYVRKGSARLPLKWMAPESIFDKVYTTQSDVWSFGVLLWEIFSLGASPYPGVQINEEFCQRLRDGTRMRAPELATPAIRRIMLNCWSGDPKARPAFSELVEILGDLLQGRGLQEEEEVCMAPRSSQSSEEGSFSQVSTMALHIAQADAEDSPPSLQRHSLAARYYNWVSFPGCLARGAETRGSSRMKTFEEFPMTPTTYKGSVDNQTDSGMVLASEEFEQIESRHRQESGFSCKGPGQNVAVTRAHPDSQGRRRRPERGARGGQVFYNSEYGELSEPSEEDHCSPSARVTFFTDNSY

[17] = target: Vascular endothelial growth factor receptor 3 (Homo sapiens) (UniProt P35916); details: at 1 µM
[18] = target: Macrophage colony-stimulating factor 1 receptor (Homo sapiens) (UniProt P07333); details: at 0.1 µM
Macrophage colony-stimulating factor 1 receptor (Homo sapiens), sequence (P07333 whole entry): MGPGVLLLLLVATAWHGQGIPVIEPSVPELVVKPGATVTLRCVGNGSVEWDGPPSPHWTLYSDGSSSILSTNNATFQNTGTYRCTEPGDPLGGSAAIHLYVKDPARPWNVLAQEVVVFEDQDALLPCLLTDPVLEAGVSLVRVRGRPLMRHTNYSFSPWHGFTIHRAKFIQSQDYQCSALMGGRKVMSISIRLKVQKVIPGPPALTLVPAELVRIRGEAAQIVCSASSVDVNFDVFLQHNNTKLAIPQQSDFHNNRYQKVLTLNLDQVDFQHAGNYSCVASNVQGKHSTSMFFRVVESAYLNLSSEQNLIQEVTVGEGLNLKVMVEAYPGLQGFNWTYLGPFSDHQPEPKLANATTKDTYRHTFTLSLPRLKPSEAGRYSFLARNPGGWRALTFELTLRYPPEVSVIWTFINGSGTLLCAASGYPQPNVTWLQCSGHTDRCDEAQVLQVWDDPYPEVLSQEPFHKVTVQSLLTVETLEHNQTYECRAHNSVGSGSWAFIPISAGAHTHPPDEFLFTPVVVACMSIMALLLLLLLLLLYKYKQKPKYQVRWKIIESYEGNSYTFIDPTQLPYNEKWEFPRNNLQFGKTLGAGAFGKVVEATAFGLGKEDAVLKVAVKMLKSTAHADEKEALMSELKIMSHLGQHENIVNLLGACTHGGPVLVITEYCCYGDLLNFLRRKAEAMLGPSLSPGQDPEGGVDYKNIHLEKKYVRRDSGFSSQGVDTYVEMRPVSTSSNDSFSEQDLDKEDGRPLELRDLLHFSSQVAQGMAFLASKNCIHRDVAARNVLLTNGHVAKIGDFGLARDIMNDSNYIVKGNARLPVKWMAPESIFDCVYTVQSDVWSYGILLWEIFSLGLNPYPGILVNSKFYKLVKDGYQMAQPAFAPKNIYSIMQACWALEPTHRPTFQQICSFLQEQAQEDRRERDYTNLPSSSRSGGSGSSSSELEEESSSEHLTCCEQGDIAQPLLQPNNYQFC

[19] = target: Macrophage colony-stimulating factor 1 receptor (Homo sapiens) (UniProt P07333); details: at 1 µM
[20] = target: Tyrosine-protein kinase Fyn (Homo sapiens) (UniProt P06241); details: at 0.1 µM
Tyrosine-protein kinase Fyn (Homo sapiens), sequence (P06241 2-537 limits assumed): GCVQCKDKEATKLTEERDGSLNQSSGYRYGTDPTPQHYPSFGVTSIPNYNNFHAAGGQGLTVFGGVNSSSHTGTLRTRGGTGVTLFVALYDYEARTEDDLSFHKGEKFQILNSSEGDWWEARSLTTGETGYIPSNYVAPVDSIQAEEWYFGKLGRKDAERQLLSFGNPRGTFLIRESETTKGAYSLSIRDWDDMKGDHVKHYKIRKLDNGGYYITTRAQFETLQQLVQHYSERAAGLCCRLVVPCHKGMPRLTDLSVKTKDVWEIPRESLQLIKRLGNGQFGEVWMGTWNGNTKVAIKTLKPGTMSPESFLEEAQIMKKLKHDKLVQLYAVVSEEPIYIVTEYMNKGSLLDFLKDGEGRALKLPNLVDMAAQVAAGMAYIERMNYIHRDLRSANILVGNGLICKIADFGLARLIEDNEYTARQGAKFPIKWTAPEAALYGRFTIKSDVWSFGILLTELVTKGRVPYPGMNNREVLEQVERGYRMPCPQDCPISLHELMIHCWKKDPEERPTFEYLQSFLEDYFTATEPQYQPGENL

SMILES	inhibition [1]	inhibition [2]	inhibition [3]	inhibition [4]	inhibition [5]	inhibition [6]	inhibition [7]	inhibition [8]	inhibition [9]	inhibition [10]	inhibition [11]	inhibition [12]	inhibition [13]	inhibition [14]	inhibition [15]	inhibition [16]	inhibition [17]	inhibition [18]	inhibition [19]	inhibition [20]
N#Cc1c(NC(=O)CN2CCOCC2)sc2c1CCCC2	92%	2.42%	6.07%	4.61%	4.37%	3.33%	5.18%	2.96%	3.61%	6.26%	1.68%	2.26%	2.27%	9.9%	0.1%	0.77%	3.83%	5.19%	2.67%	0.52%
c1ccc(-c2nc3n(c2-c2ccc4c(c2)OCO4)CCC3)nc1	1.63%	2.25%	1.34%	2.03%	3.36%	1.4%	-0.68%	4.7%	3.16%	4.73%	0.13%	1.59%	1.37%	4.41%	4.03%	13.3%	15.8%	4.57%	1.74%	1.85%
CN(C)CCOc1ccc(-c2nc(-c3ccncc3)c(-c3ccc4c(c3)CC/C4=N\O)[nH]2)cc1	7.42%	0.81%	5.31%	2.72%	4.52%	3.81%	0.68%	1.62%	2.67%	4.08%	4.4%	2.08%	2.04%	6.91%	7.87%	1.85%	3.47%	-1.89%	4.02%	0.02%
COc1cc(Nc2nccc(Nc3ccc4c(C)n[nH]c4c3)n2)cc(OC)c1OC	12.9%	1.89%	7.77%	0.97%	0.41%	-1.67%	-0.68%	3.64%	2.17%	0.16%	5.56%	2.28%	4.34%	2.57%	87.2%	78.8%	106%	79.3%	94.1%	44.9%

Reference: ChEMBL document CHEMBL1961873, “Compounds: GSK PKIS; Assays: Nanosyn kinase panel” (2012)
